# Bioassay records from PubChem BioAssay.
# This is a sample that favours compounds with a hit; in the whole collection about 1.6% have one here.
# FBPA coupling cs: coupling enzyme interference in Giardia aldolase counter-screen; coupling enzyme system counterscreen, AmpLite Red fluorescence; activity change, negative = inhibition, % at 58.2 µM, hits read low; 0.67% of 290,000 active; AID 2472; in the data active means activity change below about -30%; further: on the % scale 0 is the no-effect control and ±100 the full control effect
#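 Compounds tested against the coupling enzymes alone at 57.5 uM final; readout was AmpLite Red fluorescence (525/598 nm) after 20 min at RT.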
# Giardia killer: kills Giardia lamblia | activity change, % at 7.66 µM, hits read low | AID 540267 | 0.15% of 340,000 active | Giardia lamblia trophozoite viability; in the data active means activity change below about -80%; inconclusive means between about -30% and that limit;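 further: parasites exposed to compound for two days anaerobically before the ATP read; on the % scale 0 is the no-effect control and ±100 the full control effect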
#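 Viability, read as ATP luminescence: trophozoites at 100 cells/well, compound added, 48 hrs anaerobic at 37 deg C, then 15-30 min room-temperature development before reading.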
# RXFP1 antag: RXFP1 (human) relaxin receptor antagonism. Q9HBX9. HEK293-RXFP1, relaxin-stimulated cAMP HTRF, 30 min; stronger effect = lower value. activity change, negative = inhibition, % at 57.5 µM. 0.59% of 350,000 active. AID 1259400;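 active means activity change of -60% or lower, but not beyond a set lower limit; inconclusive means change between -60% and -40%, or beyond the set limit; inactive means change above -40%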; further: on the % scale 0 is the no-effect control and ±100 the full control effect
# RXFP1 agonist: agonists of human relaxin receptor RXFP1. Q9HBX9. Potency, µM (doses to about 57.5 µM), for the others: at the highest dose activation, hits mostly activators. 0.3% of 370,000 active. HEK293T-RXFP1 cAMP TR-FRET, 30 min; response scale: percent of porcine relaxin response, buffer zero; active means well fitted activation curve with a large enough effect; inconclusive means small, poorly fitted or top-dose-only effect; further: potency means the concentration at half of the fitted maximal effect; on the % scale 0 is the no-effect control and ±100 the full control effect; nearly all actives have a fitted effect of over 60% in size
#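 cAMP rise read by TR-FRET after 30 min, 37C compound exposure (up to 58 uM) in RXFP1-transfected HEK293 cells with Ro 20174 present. EC50 from Hill-equation fits, with 29 nM porcine relaxin as 100% and buffer as basal.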
# gsp antag: gsp mutant antagonism; gsp-mutant cells, cAMP HTRF, 30 min; 0.4% of 340,000 active; Potency, µM (titrated, usually from 76.9 µM), for inactives: top-dose activity change, negative = inhibition, hits mostly inhibitors; calls by dose curve; cell line not stated here;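 further: intracellular cAMP measured with PDE inhibitor Ro 20-1724 present during compound exposure; potency means the concentration at half of the fitted maximal effect; on the % scale 0 is the no-effect control and ±100 the full control effect; nearly all actives have a fitted effect of over 65% in size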
#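 Cells in G418 medium, seeded 16-24 h, 37C; buffer exchange to DPBS + 1 mM CaCl2, 0.5 mM MgCl2, 0.05% BSA; cpds in DMSO + […] (300 uM stock), 30 min 37C; HTRF cAMP detection.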
# gsp ag: gsp mutant agonism; gsp mutant cells, cAMP HTRF, 30 min; Potency, µM (series often up to 76.9 µM), inactives show at the highest dose activation (cAMP increase), most hits filed as activators; 0.13% of 340,000 active; active means well fitted activation curve with a large enough effect; inconclusive means small, poorly fitted or top-dose-only effect, or another doubt; inactive means no such curve, though single readings can be large or run the other way; cell line not stated here;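 further: phosphodiesterase inhibitor Ro 20-1724 added with compounds to block cAMP breakdown; potency means the concentration at half of the fitted maximal effect; nearly all actives have a fitted effect of over 60% in size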
#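 Cells in DMEM/10% FBS with G418 were pretreated with compounds in DMSO plus […] (300 uM stock) for 30 min at 37C. cAMP was measured by HTRF (cAMP-d2 plus anti-cAMP antibody-K) after 30 min at room temperature.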
# Starred values were filed as active, the others as inactive; ? = inconclusive; nt = not tested or not shown; [ ] = remark or other dose.
SMILES,FBPA coupling cs,Giardia killer,RXFP1 antag,RXFP1 agonist,gsp antag,gsp ag
O=C(CNS(=O)(=O)c1ccc2ccccc2c1)OCC(=O)c1ccc(Br)s1,3,14,-9,25%,14%,8.9µM*
O=C(CC(c1ccccc1)c1ccccc1O)NCc1ccco1 (stereo not given),3,-2,-1,-2%,-5%,-38%
COc1ccc(/C=C/c2nc(-c3ccccc3O)n[nH]2)cc1OC,-1,-18,-100*,-1%,-10%,-17%
O=C1S/C(=C\c2ccc(O)c([N+](=O)[O-])c2)C(=O)N1Cc1cccc([N+](=O)[O-])c1,9,-82*,1,2%,-72%,36%[15.4 µM]
CCCCC1=CC2=CC(=O)C(C)(OC(=O)CC)C(=O)C2=CN1CCOC (stereo not given),-7,-23,nt,1%,4%,-56%
CC(C)Cn1c(N)c(C(=O)CSc2ccccc2)c(=O)n(C)c1=O,2,3,-13,1%,?,7%
Cc1ccc(-n2cccc2/C=C2/C(=N)N3C(=NC2=O)SN=C3S(C)(=O)=O)cc1Cl,14,6,-40,-1%,-12%,-6%
O=C(O)c1ccc2nc(-c3cc4cc(Cl)ccc4oc3=O)[nH]c2c1,nt,nt,-13,5%,nt,nt
O=C1CN(c2nc(-c3cccnc3)nc3sc4c(c23)CCCC4)CCN1,-2,-8,11,25%,-12%,25µM*
CC(C)C[C@H](NC(=O)[C@H](Cc1cnc[nH]1)NC(=O)[C@@H](N)Cc1cnc[nH]1)C(=O)NCC(=O)NCC(=O)N[C@@H](C)C(=O)N[C@@H](CCCCN)C(=O)N[C@@H](CCC(N)=O)C(=O)N[C@@H](C)C(=O)NCC(=O)N[C@@H](CC(=O)O)C(=O)N[C@H](C(=O)O)C(C)C,-4,nt,nt,nt,nt,nt
Cc1sc2ncnc(N3CCC(C(=O)Nc4ccc(OC(F)F)c(Cl)c4)CC3)c2c1C,nt,-23,-7,nt,28µM*,-35%
O=C(NCCCCc1ccccc1)c1nn(-c2ccccc2F)nc1CO,nt,nt,-66*,-5%,nt,nt
Cc1ccc(S(=O)(=O)N2C[C@H]3C(=O)C[C@@H](c4ccccc4)N(S(=O)(=O)c4ccc(C)cc4)[C@H]3C[C@H]2c2ccc(Cl)cc2)cc1,nt,nt,5,nt,nt,22%
O=C(Nc1nncs1)c1c(F)c(F)c(F)c(F)c1F,0,15,-9,0%,40µM*,-1%
CN1CCN(c2ccc(NC(=O)c3cc4ccccc4o3)cc2)CC1,-1,-8,1,0%,-3%,-57%
COc1ccc(CCCc2nnc(SCC(=O)Nc3ccccc3F)o2)cc1,-2,-5,-1,0%,-8%,13%[15.4 µM]
NS(=O)(=O)c1cccc(NC(=O)c2cc(=O)c3ccccc3o2)c1,1,22,-4,1%,1%,?
CCOC(=O)N1CCN(C(=O)CSCC(=O)Nc2nc(-c3ccc(-c4ccccc4)cc3)cs2)CC1,1,-1,-11,0%,25µM*,-59%
c1ccc2c(c1)Cc1cc3cc4c(cc3nc1-2)OCO4,-10,nt,nt,nt,nt,nt
N#Cc1cc(NC(=O)C(=O)O)c(Cl)c(NC(=O)C(=O)O)c1,nt,nt,9,nt,nt,nt
O=C(Cc1ccccc1)NNC(=O)c1ccccc1C(=O)O,-2,-4,7,1%,11µM*,?
CC1=CC(C)(C)NC(=S)N1c1cccc2cc(S(=O)(=O)O)ccc12,-10,-1,9,7%,9%,-17%
Cc1ccc(S(=O)(=O)Nc2cccc3ccc[n+](C)c23)cc1,-8,nt,nt,nt,nt,nt
O=S(=O)(NCc1ccccc1)c1ccc(Cl)cc1,3,-14,6,0%,-4%,20%
CCOC(=O)c1c(C)[nH]c(CCC(=O)Nc2cc(C)cc(C)c2)c1C,nt,nt,-20,1%,nt,nt
CCOC(=O)CSc1nc2ccc(N3CCOCC3)cc2c(=O)n1Cc1ccc2c(c1)OCO2,-31*,nt,nt,5%,nt,nt
Cc1ccccc1OCC(=O)NC(=S)Nc1ccc2c3c(cccc13)CC2,1,-1,3,8%,-6%,21%
Cc1ccc(-c2nn(-c3ccccc3)cc2/C=C/C(=O)OCC(=O)NC2CC2)o1,-7,-17,13,15%,50µM*,26%
Cc1ccc(/C=C2/SC(=S)N(c3ccc(S(=O)(=O)Nc4nccs4)cc3)C2=O)cc1,16,-9,-67*,23%,32µM*,2%[15.4 µM]
